Only some compounds are listed: those with a hit (about 12% of all), similar ones and a draw of the others.
INS promoter inh: TRM-6 insulin promoter activity inhibition | TRM-6 cells (human fetal islet line), insulin promoter-eGFP reporter, imaging; reporter expression induced with tamoxifen | inhibition, % at 2 µM | 130,000 compounds, 0.9% hits | AID 1273;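 active means inhibition above the mean plus 3 SD, with well images judged a real hit on visual review, cut at about 60% in these data, passing the limit was not always enough; inconclusive means inhibition over the cutoff but images rejected on review; inactive means inhibition not above the cutoff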
Ins promoter up: MIN6 insulin promoter up-regulation; 190,000 compounds, 0.3% hits; z-score at 5 µM; AID 1625; MIN6 insulin promoter-GFP reporter, high-content imaging; hits give high values;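 active means z-score above 3 at 5 µM with at least 500 cells counted in the well; inconclusive means wells under 500 cells, flagged as cytotoxic or low count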
WT yeast gro inh: growth inhibition of WT yeast, mitochondrial fusion screen. mitochondrial fusion phenotypic screen, WT strain. inhibition, % at 10 µM. 190,000 compounds, 2.1% hits; in the data active means inhibition above about 58%; tested in S. cerevisiae
ROMK mod: modulates human ROMK potassium channel activity; P48048; Tet-inducible ROMK, thallium flux fluorescence; actives lie on both sides; B-score at 10 µM; 130,000 compounds, 2% hits; AID 1918;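 active means signal ratio slope over the read window, or its plate-corrected B-score, at least 3 SD from the plate mean, either direction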;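 further: B-score of the F/F0 ratio slope over 7 to 12 s after thallium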
Target sequence (P48048 whole entry, looked up): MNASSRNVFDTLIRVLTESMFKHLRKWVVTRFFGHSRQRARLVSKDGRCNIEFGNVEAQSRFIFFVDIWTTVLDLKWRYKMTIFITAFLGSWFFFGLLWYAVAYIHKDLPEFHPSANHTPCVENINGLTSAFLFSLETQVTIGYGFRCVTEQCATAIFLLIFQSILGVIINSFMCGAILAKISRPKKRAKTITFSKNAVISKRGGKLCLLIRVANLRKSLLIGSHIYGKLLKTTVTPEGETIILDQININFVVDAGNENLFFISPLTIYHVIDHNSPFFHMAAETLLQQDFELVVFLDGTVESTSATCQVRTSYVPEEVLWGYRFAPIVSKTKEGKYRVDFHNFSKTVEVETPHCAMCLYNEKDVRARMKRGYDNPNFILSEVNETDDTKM
Lmaj promast: reduces viability of Leishmania major promastigotes; resazurin fluorescence viability; inhibition, % at 10 µM; 200,000 compounds, 9% hits; in the data active means inhibition above about 50%;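 further: promastigotes grown with compound for 44 hours at 28 °C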
Cl transport mod: KCC2 (human) Cl- transport modulation | KCC2 cells, thallium flux FluoZin-2 fluorescence | B-score of Tl+ flux slope (higher = more flux/activation; lower = inhibition) at 10 µM | 190,000 compounds, 2.2% hits | AID 1456;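 active means thallium flux slope and its plate-corrected score both differing from the plate sample mean at a set confidence after two filtering rounds, in either direction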;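 further: slope of fluorescence scaled to starting intensity during 10 to 20 s after thallium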
* = called active by the depositor; i = inactive; ? = inconclusive; · = no result shown.

SMILES	INS promoter inh	Ins promoter up	WT yeast gro inh	ROMK mod	Lmaj promast	Cl transport mod
O=C(N/N=C/c1c(O)ccc2ccccc12)c1cccc(C(F)(F)F)c1	23	?	6	·	97*	3.5
O=S(=O)(NC1=NCCC1)c1cccc(NS(=O)(=O)c2ccc(OC(F)(F)F)cc2)c1	39	0.47	-11	-0.55	54*	0.085
CC1CCN(CCCCOc2ccccc2Br)CC1	-59	-0.32	20	-1.2	100*	0.15
CC(C)Cn1c(=O)c(C2=NS(=O)(=O)c3ccccc3N2)c(O)c2ccccc21	-5	·	·	·	5	8.8*
CCc1ccc(CCN2C(=O)c3ccccc3C2=O)nc1	·	0.64	·	·	·	-0.18
Cc1ccc(S(=O)(=O)N2CCCCC2)cc1NC(=O)Cn1ccsc1=N	·	-0.15	-7	-1.8	0	1.5
Cc1ccc(-n2c(SCC(=O)NCCN3C(=O)CSC3=O)nnc2-c2ccccc2)cc1	-48	-0.06	2	·	62*	0.27
COCCn1c(-c2ccco2)csc1=Nc1cccnc1	26	-0.05	12	0.033	-10	0.55
Cc1nnc2sc(-c3cccc(NC(=O)c4ccc(-c5cccc(Cl)c5)o4)c3)nn12	25	·	·	·	98*	0.026
O=C(N/N=C/c1oc(O)c2ccccc12)c1ccccc1	·	-0.09	-9	-0.39	-3	0.45
COn1c(=O)c(-c2cccs2)[n+]([O-])c2ccccc21	-87	0.72	12	·	2	i
Cc1ccc(NC(=S)NCCN(C2CCCCC2)C2CCCC2)cc1	·	-1.5	17	1	34	0.76
Cc1ccc2oc(=O)n(CCCOc3ccccc3)c2c1	·	·	19	-1.3	13	·
Cc1ccc(CN=c2c([N+](=O)[O-])nn(-c3cccc(C)c3)n2O)cc1	·	0.29	24	-1.4	20	-0.63
NC(=O)c1ccc(N=Cc2ccc([N+](=O)[O-])s2)cc1	-55	0.11	6	·	100*	0.049
Nc1c(Cl)ncnc1N/N=C/c1ccnc2ccccc12	23	-0.2	-7	·	-1	0.49
Cc1ccc(Cl)cc1N(Cc1ccc(C(=O)NCc2cccnc2)cc1)S(=O)(=O)c1ccccc1	15	-2.3	35	·	83*	·
O=C(NNc1c2ccccc2nc2ccccc12)c1ccc(O)cc1	-9	0.54	3	-0.31	71*	-1.1
Cc1cccc(-n2cc(-c3ccccc3)c3c(=O)[nH]cnc32)c1	3	-0.48	8	2.3	18	0.014
CCN1CCN(CC(=O)Nc2c(C(=O)OC)[nH]c3cccc(Cl)c23)CC1	79*	0.36	-7	1.3	2	·
CCn1c(Cn2nnc(-c3ccccc3)n2)nnc1SCc1ccc(Cl)c(Cl)c1	58	0.14	79*	·	0	-1.8
COc1ccccc1OCCn1cc(/C=C(\C#N)C(=O)NCc2cccs2)c2ccccc21	10	0.03	-9	·	94*	-1
O=C(CN1CCc2ccccc21)NC(=O)NCc1ccco1	-53	1.5	2	0.0028	-6	·
O=C(CN1C(=O)S/C(=C\C=C\c2ccccc2)C1=O)Nc1cccc(O)c1	-11	0.37	9	·	18	-2.7
CN(Cc1ccccc1F)c1ccc(S(=O)(=O)N2CCCC2)cn1	·	0.98	-10	-0.28	98*	0.14
SMILES	INS promoter inh	Ins promoter up	WT yeast gro inh	ROMK mod	Lmaj promast	Cl transport mod
OC(CN1C2=NCCN2c2ccccc21)c1ccccc1 (stereo not given)	·	-0.04	7	-0.42	9	0.86
Cc1ccc(N2CCN(C(=O)c3cc(C(=O)c4ccccc4C)c[nH]3)CC2)c(C)c1	-43	-1.9	58	0.11	9	-0.0077
O=C1NC2=C(CCc3ccccc32)C(c2ccccc2)N1 (stereo not given)	61*	-0.43	14	0.29	1	-1
O=C(NCc1ccccc1)c1cccc(NS(=O)(=O)c2cccc3cccnc23)c1	-58	-0.13	-10	0.09	54*	-0.84
CC1CCN(c2ccc(/C=C(\C#N)c3nn(-c4ccccc4)c(N)c3C#N)cc2[N+](=O)[O-])CC1	31	-1.8	-6	·	95*	-0.49
CCOCC(=O)Nc1nnc(COC)s1	3	0.43	4	·	-3	-0.051
Cn1c(SCC(=O)NC(=O)c2cccc([N+](=O)[O-])c2)nnc1-c1ccc(F)cc1	0	-0.34	6	0.47	44	-1.8
O=C(c1ccc([N+](=O)[O-])c(CS(=O)(=O)c2ccc(Cl)cc2)c1)N1CCCC1	-36	-0.06	0	-1.2	-5	0.78
COc1ccccc1N1CCN(C(CNC(=O)C2CCCCC2)c2cccnc2)CC1 (stereo not given)	10	-0.61	5	·	51*	1.8
O=C(N/N=C/c1cccc(O)c1)c1ccc(COc2ccccc2Br)cc1	3	0.72	80*	·	0	-2
CCCCN(Cc1ccccc1)C(=O)C1CCCN(S(=O)(=O)c2cnc[nH]2)C1 (stereo not given)	·	2.1	-8	·	-1	·
O=C1CC(c2ccccc2)CC(O)=C1C=Nc1ccccc1 (stereo not given)	·	0.17	-3	0.8	8	-0.33
COc1ccccc1C1CN(c2ccc(F)cc2F)N=C1c1cccs1 (stereo not given)	-7	0.65	79*	·	4	-1.3
COc1ccc(C(C[N+](=O)[O-])c2c(C)cc3ccccn23)cc1 (stereo not given)	39	-0.29	3	0.6	99*	0.37
Cc1ccc([N+](=O)[O-])c(OCCCN2C(=O)NC(C)(C)C2=O)c1	·	-0.16	-9	0.86	-2	-2.3
Cn1c(CN2CCCCC2)nc2cc(NS(=O)(=O)c3ccc(Cl)cc3)ccc21	-20	-0.61	-4	-0.1	66*	·
CCc1ccc(/C=C2/SC(=S)N(CC(=O)Nc3nc4ccccc4s3)C2=O)cc1	63	-0.09	0	·	-2	4.9*
c1ccc(-c2nc(-n3nc4ccccc4n3)nc3ccccc23)cc1	-145	-0.01	49	-0.013	21	·
Cn1nnnc1SCC(=O)Nc1ccccc1-c1ccccc1	-11	0.56	7	·	3	-0.43
CC[n+]1c(/C=C2/C=C(C)CC(C)(C)C2)sc2ccc(OC)cc21	31	?	17	·	100*	-3.1
COc1ccc(NC(C)C(=O)Nc2ccc(C(C)(C)C)cc2)cc1Cl (stereo not given)	0	-0.18	57	0	50*	0
O=C(NN1CCOCC1)c1cccc(COc2cccc(Br)c2)c1	·	1.1	-10	-0.31	5	0.094
COc1ccc2c(c1)-c1nc(NC(=O)c3cccs3)sc1CC2	-19	-0.88	72*	·	27	-0.065

Screening results from PubChem BioAssay.
